Compounds without any hit were thinned out: in the full panel of roughly 83,000, 20% have a hit.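 Note: values are percent growth. 100 is the growth of untreated cells, values between 100 and 0 indicate rising inhibition; between -100 and 0 indicates cell death.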 Calls of active or inactive are those of the source. The calls were made as follows: active = growth percent below 10; inactive = the rest.
Tests used:
Assay in all cases: NCI-60 one-dose screen, 48 h (100 = growth as untreated, 0 = no growth, -100 = all killed)
Settings in all cases: 10 µM unless noted
NCI-H23 lung = system: NCI-H23 lung
NCI-H226 lung = system: NCI-H226 lung
NCI-H322M lung = system: NCI-H322M lung
HOP-62 NSCLC = system: HOP-62 NSCLC
NCI-H460 lung = system: NCI-H460 lung
HOP-92 NSCLC = system: HOP-92 NSCLC
NCI-H522 lung = system: NCI-H522 lung
A549/ATCC NSCLC = system: A549/ATCC NSCLC
786-0 renal = system: 786-0 renal
COLO 205 colon = system: COLO 205 colon
DU-145 prostate = system: DU-145 prostate
K-562 leukemia = system: K-562 leukemia
MALME-3M melanoma = system: MALME-3M melanoma
MDA-MB-231 breast = system: MDA-MB-231 breast
RXF 393 renal = system: RXF 393 renal
SF-268 CNS = system: SF-268 CNS
SF-295 CNS = system: SF-295 CNS
SF-539 CNS = system: SF-539 CNS
UACC-257 melanoma = system: UACC-257 melanoma
M14 melanoma = system: M14 melanoma

Measured: growth

CC1=C/C(=C(\c2ccc(N(C)C)cc2)c2ccc([N+](C)(C)C)cc2)C=CC1=[N+](C)C
inactive: NCI-H23 lung 80.4% | NCI-H226 lung 88.4% | NCI-H322M lung 104% | HOP-62 NSCLC 37% | NCI-H460 lung 74.9% | HOP-92 NSCLC 56.5% | NCI-H522 lung 97.2% | A549/ATCC NSCLC 29.2% | 786-0 renal 94.7% | COLO 205 colon 66% | DU-145 prostate 51.5% | K-562 leukemia 37.5% | MALME-3M melanoma 120% | MDA-MB-231 breast 93.9% | RXF 393 renal 76.6% | SF-268 CNS 92% | SF-295 CNS 48.4% | SF-539 CNS 78.6% | UACC-257 melanoma 99.8% | M14 melanoma 77.5%

C#CCOc1ccc2ncnc(Nc3cccc(CNC(=O)CCl)c3)c2c1
active: NCI-H522 lung -47.7% [8.25 µM]
inactive: NCI-H23 lung 44.5% [8.25 µM] | NCI-H226 lung 27.7% [8.25 µM] | NCI-H322M lung 71.3% [8.25 µM] | HOP-62 NSCLC 13.1% [8.25 µM] | NCI-H460 lung 61.3% [8.25 µM] | HOP-92 NSCLC 54% [8.25 µM] | A549/ATCC NSCLC 53.3% [8.25 µM] | 786-0 renal 25.7% [8.25 µM] | COLO 205 colon 68.2% [8.25 µM] | DU-145 prostate 57.9% [8.25 µM] | K-562 leukemia 29.5% [8.25 µM] | MALME-3M melanoma 68.8% [8.25 µM] | MDA-MB-231 breast 53.4% [8.25 µM] | RXF 393 renal 14% [8.25 µM] | SF-268 CNS 39.7% [8.25 µM] | SF-295 CNS 92% [8.25 µM] | SF-539 CNS 54.8% [8.25 µM] | UACC-257 melanoma 58.7% [8.25 µM] | M14 melanoma 61.7% [8.25 µM]

Cn1cc(-c2nonc2-c2cn(C)c3ccc(F)cc23)c2cc(F)ccc21
inactive: NCI-H23 lung 67.6% | NCI-H226 lung 51.3% | NCI-H322M lung 97.3% | HOP-62 NSCLC 45.6% | NCI-H460 lung 49.9% | HOP-92 NSCLC 66% | NCI-H522 lung 22% | A549/ATCC NSCLC 47.9% | 786-0 renal 85.7% | COLO 205 colon 62.4% | DU-145 prostate 81.1% | K-562 leukemia 12.6% | MALME-3M melanoma 49.5% | MDA-MB-231 breast 82.3% | RXF 393 renal 46.7% | SF-268 CNS 71.3% | SF-295 CNS 56.4% | SF-539 CNS 66.1% | UACC-257 melanoma 71.7% | M14 melanoma 31.4%

O=S(=O)(Nc1ccc(I)cc1F)c1ccc(-c2cnc(C3CC3)o2)cc1
inactive: NCI-H23 lung 71.2% | NCI-H226 lung 80.2% | NCI-H322M lung 86.2% | HOP-62 NSCLC 52.4% | NCI-H460 lung 38.4% | HOP-92 NSCLC 62.1% | NCI-H522 lung 31.2% | A549/ATCC NSCLC 50.6% | 786-0 renal 69.1% | COLO 205 colon 68.4% | DU-145 prostate 78.2% | K-562 leukemia 13.2% | MALME-3M melanoma 50.9% | MDA-MB-231 breast 61% | RXF 393 renal 73% | SF-268 CNS 63.3% | SF-295 CNS 28.6% | SF-539 CNS 44.1% | UACC-257 melanoma 63.1% | M14 melanoma 37.4%

COc1ccc(-n2nc(C)c3c(Oc4ccc(NC(=O)Nc5c(Cl)cccc5Cl)cc4)ncnc32)cc1
inactive: NCI-H23 lung 98.3% | NCI-H226 lung 107% | NCI-H322M lung 96.8% | HOP-62 NSCLC 97.7% | NCI-H460 lung 101% | HOP-92 NSCLC 98% | NCI-H522 lung 93.6% | A549/ATCC NSCLC 103% | 786-0 renal 110% | COLO 205 colon 99% | DU-145 prostate 105% | K-562 leukemia 104% | MALME-3M melanoma 99.4% | MDA-MB-231 breast 101% | RXF 393 renal 107% | SF-268 CNS 93.6% | SF-295 CNS 100% | SF-539 CNS 96.7% | UACC-257 melanoma 102% | M14 melanoma 110%

Cn1cc(C(=O)c2nc(-c3c[nH]c4ccccc34)no2)c2ccccc21
inactive: NCI-H23 lung 65.6% | NCI-H226 lung 57.3% | NCI-H322M lung 68.2% | HOP-62 NSCLC 78.9% | NCI-H460 lung 35.2% | HOP-92 NSCLC 63.8% | NCI-H522 lung 56.5% | A549/ATCC NSCLC 73.7% | 786-0 renal 98.4% | COLO 205 colon 56% | DU-145 prostate 102% | K-562 leukemia 37.9% | MALME-3M melanoma 58.4% | MDA-MB-231 breast 69.8% | RXF 393 renal 90.1% | SF-268 CNS 92.1% | SF-295 CNS 68.5% | SF-539 CNS 91.7% | UACC-257 melanoma 83.9% | M14 melanoma 64.5%

O=C1OC(c2ccccc2)C(O)=C1c1ccccc1 (stereo not given)
inactive: NCI-H23 lung 115% | NCI-H226 lung 100% | NCI-H322M lung 130% | HOP-62 NSCLC 122% | NCI-H460 lung 113% | HOP-92 NSCLC 96.4% | NCI-H522 lung 110% | A549/ATCC NSCLC 86.6% | 786-0 renal 116% | COLO 205 colon 120% | DU-145 prostate 112% | K-562 leukemia 110% | MALME-3M melanoma 116% | MDA-MB-231 breast 104% | RXF 393 renal 111% | SF-268 CNS 96.4% | SF-295 CNS 109% | SF-539 CNS 102% | UACC-257 melanoma 95.2% | M14 melanoma 111%
